The record followed here is the supplement of paper PMC12669032.

SMILES strings stand for the structures. A number with no mark means an inactive call.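 How the source made its calls: active = AUC reduced over 20% with Padj below 0.05 in at least 2 of 3 replicates; inactive = otherwise.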

In the first experiment the test system is Akkermansia muciniphila. The experiment can be described thus: growth AUC relative to DMSO control (median of replicates) (fraction); higher = more growth (less inhibition), active = hit call of the paper. The note with it: 20 µM; 24 h. In short, it runs like this: (§1)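 Starting at OD600 0.05, gut bacterial monocultures in mGAM were grown anaerobically at 37 °C with 20 µM compound (1% DMSO) under pierced gas-permeable seals. OD600 was read every hour for 24 h, and the lowest OD of each curve was set to 0. Area under the growth curve was normalised to the plate median of solvent-only wells, or to row and column medians on the industrial chemical plate, and the median of three biological replicates grown on separate days is given.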
`Nc1cc(Cl)nc(C(=O)O)c1Cl`: the “growth AUC” value was 1.11. Still for that read-out and setting: next, `CCc1cccc(C)c1N(C(=O)C(=O)O)[C@@H](C)C(=O)O`: 1.17; `O=S(=O)(Oc1ccc(Cl)cc1)c1ccccc1`: 0.785; `Oc1ccc2nc(-c3cscn3)[nH]c2c1`: 0.877. The same measure, in the same setting: then `COC(=O)c1csc(C)c1S(=O)(=O)NC(=O)n1nc(OC)n(C)c1=O`, with 1.17; and `CCCCOCN(C(=O)CS(=O)(=O)[O-])c1c(CC)cccc1CC.[Na+]`, with 0.979; and `O.O.O=[N+]([O-])c1ccc([O-])cc1.[Na+]`, with 1.02. On the same count and under the same terms, next, `COCC(=O)N(c1c(C)cccc1C(=O)O)C(C)C(=O)O` (stereo not given): 0.834; `O=C(O)COc1ccc(Cl)cc1CO`: 1.15. As for `CCOc1ccc2c(c1)C(C)=CC(C)(C)N2`, the “growth AUC” value was 0.9. As to `CC(C)CCCCCOC(=O)C(C)Oc1ccc(Cl)cc1Cl` (stereo not given), the “growth AUC” value was 1.14. On the same count and under the same terms, next, `[S]`: 1.05; `CCCC(C)(C)C(=O)Nc1ccc(Cl)cc1`: 0.942; `CSc1nnc(C(C)(C)C)c(=O)n1/N=C/C(C)C`: 0.944. In the case of `O=C(O)CCCc1c[nH]c2ccccc12`, the “growth AUC” value was 1.13. For the compound `C=C1C[C@]23C[C@@]1(O)CC[C@H]2[C@@]12C=C[C@H](O)[C@@](C)(C(=O)O1)[C@H]2[C@@H]3C(=O)O`, the “growth AUC” value is 1.24. For the compound `Nc1ccc(S(=O)(=O)Nc2nccs2)cc1`, the “growth AUC” value was 0.9. Same read-out and setting: then `CCCCCCCCCC[N+](C)(C)Cc1ccccc1.[Cl-]`, with 0.987.

Regarding `CN1CCC[C@H]1c1cccnc1`, the “growth AUC” value is 0.753. Same read-out and setting: next, `O=C1NCCN1`: 1.15; `O=C(O)COc1cccc(Cl)c1Cl`: 0.919.

The next experiment relates to Bacteroides caccae. The description is as above. As to conditions: 20 µM; 24 h. The gist of the method: as §1
For `CN(C)C(=O)Nc1ccc(Cl)c(Cl)c1`, the “growth AUC” value was 0.995. On to `CCOC(=O)C1CC(=O)C(=C(O)C2CC2)C(=O)C1` (stereo not given), for which the “growth AUC” value is 1.03. On to `COC(=O)C(C)Oc1ccc(Cl)cc1C` (stereo not given), for which the “growth AUC” value was 0.999. On the same count and under the same terms, next, `FC(F)(F)C(=NOCC1OCCO1)c1ccc(Cl)cc1`: 0.948. Same read-out and setting: then `NC(=S)Nc1cccc2ccccc12`, with 0.892; and `CC(C)c1cc(Oc2ccccc2)cc(C(C)C)c1NC(=S)NC(C)(C)C`, with 0.984.

As to `O=[N+](Nc1ccccc1)c1ccccc1`, the “growth AUC” value is 0.972. As for `Cc1[nH]n(C)c(=O)c1C(=O)c1ccc(C(F)(F)F)cc1S(C)(=O)=O`, the “growth AUC” value was 1.06.

For the compound `O=C=NC1CCC(CC2CCC(N=C=O)CC2)CC1` (stereo not given), the “growth AUC” value is 0.986. Regarding `CCc1cccc(C)c1N(COC(C)C)C(=O)CCl`, the “growth AUC” value is 1. `O=C(Nc1ccc(Cl)cc1C(O)c1ccccc1)c1ccncc1` (stereo not given): the “growth AUC” value is 0.985. Turning to `CNC(=O)Nc1nc2ccccc2s1`, the “growth AUC” value is 0.953. For `CC(C)CNC(=O)N1CCNC1=O`, the “growth AUC” value is 0.975. The same measure, in the same setting: then `C/C=C/C(=O)Oc1c(C(C)CCCCCC)cc([N+](=O)[O-])cc1[N+](=O)[O-]` (mixture of isomers), with 0.285 (active); and `CCOC(=O)NCCOc1ccc(Oc2ccccc2)cc1`, with 0.934.

Consider `NC(=O)Cc1cccc2ccccc12`, for which the “growth AUC” value was 1. As for `NS(=O)(=O)[O-].[NH4+]`, the “growth AUC” value was 1.01. Same read-out and setting: next, `COC(=O)c1ccc(C(=O)OC)cc1`: 0.964; `Nc1cc(Cl)nc(C(=O)O)c1Cl`: 1.01. Still for that read-out and setting: then `CCc1cccc(C)c1N(C(=O)C(=O)O)[C@@H](C)C(=O)O`, with 0.993; and `O=S(=O)(Oc1ccc(Cl)cc1)c1ccccc1`, with 0.959; and `Oc1ccc2nc(-c3cscn3)[nH]c2c1`, with 1.07. As to `COC(=O)c1csc(C)c1S(=O)(=O)NC(=O)n1nc(OC)n(C)c1=O`, the “growth AUC” value was 0.981. `CCCCOCN(C(=O)CS(=O)(=O)[O-])c1c(CC)cccc1CC.[Na+]`: the “growth AUC” value was 0.997. Consider `O.O.O=[N+]([O-])c1ccc([O-])cc1.[Na+]`, for which the “growth AUC” value is 0.999.

On to `COCC(=O)N(c1c(C)cccc1C(=O)O)C(C)C(=O)O` (stereo not given), for which the “growth AUC” value was 1.02.

For `O=C(O)COc1ccc(Cl)cc1CO`, the “growth AUC” value is 0.99. The same measure, in the same setting: next, `CCOc1ccc2c(c1)C(C)=CC(C)(C)N2`: 1.04; `CC(C)CCCCCOC(=O)C(C)Oc1ccc(Cl)cc1Cl` (stereo not given): 1. On the same count and under the same terms, next, `[S]`: 0.954; `CCCC(C)(C)C(=O)Nc1ccc(Cl)cc1`: 1; `CSc1nnc(C(C)(C)C)c(=O)n1/N=C/C(C)C`: 0.905. Still for that read-out and setting: next, `O=C(O)CCCc1c[nH]c2ccccc12`: 1.01; `C=C1C[C@]23C[C@@]1(O)CC[C@H]2[C@@]12C=C[C@H](O)[C@@](C)(C(=O)O1)[C@H]2[C@@H]3C(=O)O`: 0.966; `Nc1ccc(S(=O)(=O)Nc2nccs2)cc1`: 1.03. For the compound `CCCCCCCCCC[N+](C)(C)Cc1ccccc1.[Cl-]`, the “growth AUC” value was 0.962.

Regarding `CN1CCC[C@H]1c1cccnc1`, the “growth AUC” value was 0.995.

Regarding `O=C1NCCN1`, the “growth AUC” value was 1.02. Still for that read-out and setting: then `O=C(O)COc1cccc(Cl)c1Cl`, with 0.947.
